For one sequence, binding signal results are on record in paper PMC7862700, “An all-to-all approach to the identification of sequence-specific readers for epigenetic DNA modifications on cytosine”.

Holding throughout (experiment): DAPPL (digital affinity profiling via proximity ligation, sequencing); 10 mM Tris-HCl pH 7.5, 50 mM NaCl, 1 mM DTT, 4% glycerol, room temperature, 30 min; GST-TFs on glutathione beads, 16-mer random dsDNA library, 0.1% formaldehyde crosslink after washing; high values mean tight binding
One assay deals with T1, FLI1 (Homo sapiens, UniProt Q01543 1-452).
T1 sequence: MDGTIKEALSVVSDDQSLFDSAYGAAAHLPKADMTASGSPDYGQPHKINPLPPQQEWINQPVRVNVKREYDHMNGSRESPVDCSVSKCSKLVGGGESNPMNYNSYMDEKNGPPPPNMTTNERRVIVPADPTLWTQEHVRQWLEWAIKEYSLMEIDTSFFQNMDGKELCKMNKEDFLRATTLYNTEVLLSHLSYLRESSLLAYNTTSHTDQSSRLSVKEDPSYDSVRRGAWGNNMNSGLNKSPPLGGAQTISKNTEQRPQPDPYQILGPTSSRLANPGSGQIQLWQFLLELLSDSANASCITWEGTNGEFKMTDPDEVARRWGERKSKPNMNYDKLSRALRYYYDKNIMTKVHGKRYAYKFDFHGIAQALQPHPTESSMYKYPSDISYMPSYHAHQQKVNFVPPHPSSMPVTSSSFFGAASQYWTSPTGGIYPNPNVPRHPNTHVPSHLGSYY
The settings on record: protein: recombinant; tags: N-terminal GST; dsDNA, one strand shown. In outline:
(§1)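 Beads coated with glutathione captured GST-fused human transcription factors that had been expressed in yeast, and the factors were then given DNA barcodes and pooled with a tag-only sample. The pools were incubated with 200 nmole of a random double-stranded 16-mer DNA library in Tris/NaCl/DTT/glycerol buffer for 30 min at room temperature, washed, crosslinked with 0.1% formaldehyde and proximity-ligated with BsaI/T4 ligase at 37 °C for 1 h. PCR amplification and Illumina NextSeq500 sequencing came last. Binding signal is each hexamer's read frequency for a factor divided by its frequency for the tag-only sample.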

The target in another assay is T2, ELK1 (Homo sapiens, UniProt P19419 1-428).
T2 sequence: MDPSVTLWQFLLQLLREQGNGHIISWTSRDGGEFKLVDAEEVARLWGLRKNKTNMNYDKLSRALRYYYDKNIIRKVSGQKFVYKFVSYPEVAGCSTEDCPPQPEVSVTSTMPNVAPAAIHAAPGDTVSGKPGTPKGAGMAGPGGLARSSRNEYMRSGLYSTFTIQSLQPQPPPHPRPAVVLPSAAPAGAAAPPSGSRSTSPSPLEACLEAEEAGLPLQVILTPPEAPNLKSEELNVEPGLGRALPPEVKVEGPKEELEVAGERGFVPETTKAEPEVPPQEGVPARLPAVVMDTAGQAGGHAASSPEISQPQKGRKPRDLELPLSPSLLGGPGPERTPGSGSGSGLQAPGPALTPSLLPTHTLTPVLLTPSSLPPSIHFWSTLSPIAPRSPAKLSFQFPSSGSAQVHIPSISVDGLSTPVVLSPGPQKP
The settings on record: protein: recombinant; tags: N-terminal GST; dsDNA, one strand shown. In outline:
as §1

The next assay deals with T3, GABPA (Homo sapiens, UniProt Q06546 1-454).
T3 sequence: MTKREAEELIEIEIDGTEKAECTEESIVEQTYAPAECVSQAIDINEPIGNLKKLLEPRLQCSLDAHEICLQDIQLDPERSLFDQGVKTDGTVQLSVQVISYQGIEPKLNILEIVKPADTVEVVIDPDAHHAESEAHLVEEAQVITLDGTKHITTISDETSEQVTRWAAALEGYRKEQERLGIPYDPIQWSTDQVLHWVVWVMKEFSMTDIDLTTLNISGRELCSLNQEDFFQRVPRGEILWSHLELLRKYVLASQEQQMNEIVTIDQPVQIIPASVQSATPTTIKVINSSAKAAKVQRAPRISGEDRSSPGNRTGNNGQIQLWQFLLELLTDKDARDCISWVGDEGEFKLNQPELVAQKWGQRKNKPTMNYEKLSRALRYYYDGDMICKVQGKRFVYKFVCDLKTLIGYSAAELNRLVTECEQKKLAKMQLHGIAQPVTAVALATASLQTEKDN
The settings on record: protein: recombinant; tags: N-terminal GST; dsDNA, one strand shown. In outline: as §1

The target in another assay is T4, ERG (Homo sapiens, UniProt P11308 1-479).
T4 sequence: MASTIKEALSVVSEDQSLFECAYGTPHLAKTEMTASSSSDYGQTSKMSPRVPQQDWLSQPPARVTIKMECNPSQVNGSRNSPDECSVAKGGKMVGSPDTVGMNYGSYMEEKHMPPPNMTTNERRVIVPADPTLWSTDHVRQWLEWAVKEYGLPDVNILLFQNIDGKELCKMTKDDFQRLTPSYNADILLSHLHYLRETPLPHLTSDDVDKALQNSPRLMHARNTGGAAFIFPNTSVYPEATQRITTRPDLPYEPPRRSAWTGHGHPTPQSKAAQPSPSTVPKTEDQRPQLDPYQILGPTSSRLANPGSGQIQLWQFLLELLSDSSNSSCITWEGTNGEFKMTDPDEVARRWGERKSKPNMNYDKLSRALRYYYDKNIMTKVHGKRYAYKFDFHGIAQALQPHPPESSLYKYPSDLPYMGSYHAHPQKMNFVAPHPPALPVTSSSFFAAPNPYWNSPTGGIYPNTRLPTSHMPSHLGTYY
The settings on record: protein: recombinant; tags: N-terminal GST; dsDNA, one strand shown. The procedure, abridged: as §1

The target in another assay is ELF1 (Homo sapiens, UniProt P32519 1-619). Particulars: protein: recombinant; tags: N-terminal GST; dsDNA, one strand shown. In outline: as §1
ELF1, sequence (P32519 whole entry): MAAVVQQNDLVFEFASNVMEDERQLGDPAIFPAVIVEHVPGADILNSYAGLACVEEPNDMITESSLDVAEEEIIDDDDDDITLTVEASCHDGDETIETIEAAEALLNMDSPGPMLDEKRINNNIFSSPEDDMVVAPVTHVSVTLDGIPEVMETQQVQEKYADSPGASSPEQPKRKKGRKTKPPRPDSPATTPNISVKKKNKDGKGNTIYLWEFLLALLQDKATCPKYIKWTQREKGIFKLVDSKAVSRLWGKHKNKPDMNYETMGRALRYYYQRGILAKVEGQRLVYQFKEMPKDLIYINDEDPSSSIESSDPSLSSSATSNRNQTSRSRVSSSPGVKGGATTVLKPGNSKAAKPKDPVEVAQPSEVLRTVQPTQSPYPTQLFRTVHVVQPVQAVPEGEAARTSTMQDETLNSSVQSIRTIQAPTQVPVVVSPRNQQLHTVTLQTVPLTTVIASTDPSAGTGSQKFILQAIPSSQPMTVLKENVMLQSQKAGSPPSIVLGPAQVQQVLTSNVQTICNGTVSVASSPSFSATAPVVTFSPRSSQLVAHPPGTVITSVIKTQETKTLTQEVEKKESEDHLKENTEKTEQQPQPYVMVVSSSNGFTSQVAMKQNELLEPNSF
In a further assay the target is T5, EHF (Homo sapiens, UniProt Q9NZC4 1-300).
T5 sequence: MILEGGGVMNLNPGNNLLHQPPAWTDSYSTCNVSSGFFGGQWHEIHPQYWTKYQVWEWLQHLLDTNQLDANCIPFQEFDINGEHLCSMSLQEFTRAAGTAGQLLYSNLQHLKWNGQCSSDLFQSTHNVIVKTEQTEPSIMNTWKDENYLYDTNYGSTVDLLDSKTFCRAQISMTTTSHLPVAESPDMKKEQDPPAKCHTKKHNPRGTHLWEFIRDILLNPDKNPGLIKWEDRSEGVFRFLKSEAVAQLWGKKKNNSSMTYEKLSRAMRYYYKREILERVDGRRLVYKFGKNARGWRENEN
Particulars: protein: recombinant; tags: N-terminal GST; dsDNA, one strand shown. In outline:
as §1

Another assay addresses SPI1 (Homo sapiens, UniProt P17947 1-270). Particulars: protein: recombinant; tags: N-terminal GST; dsDNA, one strand shown. In outline: as §1
A further assay concerns the target SPIB (Homo sapiens, UniProt Q01892 1-262). The settings on record: protein: recombinant; tags: N-terminal GST; dsDNA, one strand shown. The procedure, abridged: as §1
Another assay concerns the target T6, ELK3 (Homo sapiens, UniProt P41970 1-407).
T6 sequence: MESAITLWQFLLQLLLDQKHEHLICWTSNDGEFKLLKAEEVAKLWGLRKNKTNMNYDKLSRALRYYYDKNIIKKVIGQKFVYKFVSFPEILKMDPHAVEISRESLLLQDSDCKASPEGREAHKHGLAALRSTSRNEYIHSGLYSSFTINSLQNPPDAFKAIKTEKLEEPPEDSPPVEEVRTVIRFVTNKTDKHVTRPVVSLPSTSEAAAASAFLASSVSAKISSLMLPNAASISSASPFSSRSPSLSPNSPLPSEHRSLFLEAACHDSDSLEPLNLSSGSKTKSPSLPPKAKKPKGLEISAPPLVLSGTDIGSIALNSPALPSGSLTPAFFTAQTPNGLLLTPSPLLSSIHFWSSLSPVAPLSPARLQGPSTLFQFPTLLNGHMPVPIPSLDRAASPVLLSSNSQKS
Particulars: protein: recombinant; tags: N-terminal GST; dsDNA, one strand shown. The procedure, abridged: as §1

In the next assay the target is T7, FEV (Homo sapiens, UniProt Q99581 1-238).
T7 sequence: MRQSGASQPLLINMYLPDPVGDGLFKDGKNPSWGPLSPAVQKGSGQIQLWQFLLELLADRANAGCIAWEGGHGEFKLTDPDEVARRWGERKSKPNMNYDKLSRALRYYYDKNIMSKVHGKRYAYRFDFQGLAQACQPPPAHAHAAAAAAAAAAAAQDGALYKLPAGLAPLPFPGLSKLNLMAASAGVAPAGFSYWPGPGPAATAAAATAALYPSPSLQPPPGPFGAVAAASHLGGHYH
The settings on record: protein: recombinant; tags: N-terminal GST; dsDNA, one strand shown. The procedure, abridged: as §1

In a further assay the target is ETV5 (Homo sapiens, UniProt P41161 1-510). The settings on record: protein: recombinant; tags: N-terminal GST; dsDNA, one strand shown. In outline: as §1
ETV5, sequence (P41161 whole entry): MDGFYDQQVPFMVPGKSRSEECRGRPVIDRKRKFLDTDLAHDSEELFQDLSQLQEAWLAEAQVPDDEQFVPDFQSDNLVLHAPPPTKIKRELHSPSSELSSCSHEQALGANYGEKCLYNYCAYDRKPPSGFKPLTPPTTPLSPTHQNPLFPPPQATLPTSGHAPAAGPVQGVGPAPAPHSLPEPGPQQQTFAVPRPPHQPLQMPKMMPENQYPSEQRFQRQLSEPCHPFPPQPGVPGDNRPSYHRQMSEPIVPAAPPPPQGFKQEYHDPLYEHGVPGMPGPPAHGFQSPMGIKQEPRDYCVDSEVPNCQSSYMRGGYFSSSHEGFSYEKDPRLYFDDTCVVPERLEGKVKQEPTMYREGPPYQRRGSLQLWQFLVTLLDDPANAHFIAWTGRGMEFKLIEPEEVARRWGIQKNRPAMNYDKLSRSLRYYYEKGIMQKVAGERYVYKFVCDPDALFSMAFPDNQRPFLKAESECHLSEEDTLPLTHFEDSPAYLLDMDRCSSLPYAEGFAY
A further assay concerns the target HSF1 (Homo sapiens, UniProt Q00613 1-529). The settings on record: protein: recombinant; tags: N-terminal GST; chain copies: 3; dsDNA, one strand shown. The procedure, abridged:
as §1

The target in a further assay is T8, SPIC (Homo sapiens, UniProt Q8N5J4 1-248).
T8 sequence: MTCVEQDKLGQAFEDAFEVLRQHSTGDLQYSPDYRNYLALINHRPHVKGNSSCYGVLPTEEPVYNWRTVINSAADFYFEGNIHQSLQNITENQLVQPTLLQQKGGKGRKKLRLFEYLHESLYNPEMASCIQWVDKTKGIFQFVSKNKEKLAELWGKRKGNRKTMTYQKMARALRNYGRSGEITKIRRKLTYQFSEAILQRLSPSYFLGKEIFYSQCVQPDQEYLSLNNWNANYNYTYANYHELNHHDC
Particulars: protein: recombinant; tags: N-terminal GST; dsDNA, one strand shown. The procedure, abridged: as §1

Another assay deals with ELF4 (Homo sapiens, UniProt Q99607 1-663). The settings on record: protein: recombinant; tags: N-terminal GST; dsDNA, one strand shown. The procedure, abridged: as §1
ELF4, sequence (Q99607 whole entry): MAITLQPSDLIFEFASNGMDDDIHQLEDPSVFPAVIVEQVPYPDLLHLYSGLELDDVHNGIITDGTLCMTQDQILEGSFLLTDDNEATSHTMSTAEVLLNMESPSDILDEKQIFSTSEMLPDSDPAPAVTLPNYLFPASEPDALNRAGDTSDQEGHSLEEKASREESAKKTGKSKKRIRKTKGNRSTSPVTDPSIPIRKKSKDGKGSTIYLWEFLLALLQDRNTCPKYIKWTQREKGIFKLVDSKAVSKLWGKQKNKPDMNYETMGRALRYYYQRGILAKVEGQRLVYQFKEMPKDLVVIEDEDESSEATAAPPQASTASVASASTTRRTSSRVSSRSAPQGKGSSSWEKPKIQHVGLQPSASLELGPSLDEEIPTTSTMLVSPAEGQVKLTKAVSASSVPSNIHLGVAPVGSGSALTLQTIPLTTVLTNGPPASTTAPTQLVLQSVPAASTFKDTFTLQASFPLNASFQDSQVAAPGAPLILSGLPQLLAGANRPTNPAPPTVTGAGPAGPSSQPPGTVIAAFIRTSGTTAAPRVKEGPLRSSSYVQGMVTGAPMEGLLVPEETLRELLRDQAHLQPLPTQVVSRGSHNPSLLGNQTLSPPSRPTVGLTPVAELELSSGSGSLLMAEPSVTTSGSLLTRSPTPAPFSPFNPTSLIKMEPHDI
The target of the next assay is T9, ELK4 (Homo sapiens, UniProt P28324-2 1-405).
T9 sequence: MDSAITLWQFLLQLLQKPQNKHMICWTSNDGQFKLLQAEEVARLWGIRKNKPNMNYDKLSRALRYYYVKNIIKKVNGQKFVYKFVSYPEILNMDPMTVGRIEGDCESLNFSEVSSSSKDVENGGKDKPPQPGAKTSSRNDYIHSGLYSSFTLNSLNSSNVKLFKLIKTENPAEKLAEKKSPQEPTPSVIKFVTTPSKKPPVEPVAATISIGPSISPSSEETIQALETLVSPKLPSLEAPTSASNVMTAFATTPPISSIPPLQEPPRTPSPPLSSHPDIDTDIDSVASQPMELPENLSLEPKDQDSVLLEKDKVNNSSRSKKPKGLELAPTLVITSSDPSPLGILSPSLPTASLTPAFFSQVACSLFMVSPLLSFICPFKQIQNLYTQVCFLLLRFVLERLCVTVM
The settings on record: protein: recombinant; tags: N-terminal GST; dsDNA, one strand shown. The procedure, abridged: as §1

Another assay has as its target T10, ETV2 (Homo sapiens, UniProt O00321 1-342).
T10 sequence: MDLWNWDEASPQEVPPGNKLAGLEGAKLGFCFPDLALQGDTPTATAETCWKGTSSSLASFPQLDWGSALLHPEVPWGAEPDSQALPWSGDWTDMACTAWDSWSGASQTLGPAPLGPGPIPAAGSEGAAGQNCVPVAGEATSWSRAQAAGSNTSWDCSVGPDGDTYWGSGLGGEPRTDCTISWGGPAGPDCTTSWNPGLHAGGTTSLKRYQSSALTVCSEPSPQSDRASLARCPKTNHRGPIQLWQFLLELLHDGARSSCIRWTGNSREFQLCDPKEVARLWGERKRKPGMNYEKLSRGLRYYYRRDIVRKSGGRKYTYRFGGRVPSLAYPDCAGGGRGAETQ
Particulars: protein: recombinant; tags: N-terminal GST; dsDNA, one strand shown. In outline:
as §1

Another assay addresses T11, ELF3 (Homo sapiens, UniProt P78545 1-371).
T11 sequence: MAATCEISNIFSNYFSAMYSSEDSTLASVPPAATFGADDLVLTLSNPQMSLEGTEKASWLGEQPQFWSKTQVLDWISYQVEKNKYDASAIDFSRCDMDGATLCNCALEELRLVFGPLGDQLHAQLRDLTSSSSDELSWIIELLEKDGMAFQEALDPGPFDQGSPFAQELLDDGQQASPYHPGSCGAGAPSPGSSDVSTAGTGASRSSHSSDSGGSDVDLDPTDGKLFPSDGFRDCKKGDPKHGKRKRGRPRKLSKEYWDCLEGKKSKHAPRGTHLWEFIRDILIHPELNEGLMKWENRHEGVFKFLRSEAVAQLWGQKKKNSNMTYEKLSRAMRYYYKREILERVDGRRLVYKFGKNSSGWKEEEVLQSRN
Particulars: protein: recombinant; tags: N-terminal GST; dsDNA, one strand shown. The procedure, abridged: as §1

Another assay has as its target CRX (Homo sapiens, UniProt O43186 1-299). Particulars: protein: recombinant; tags: N-terminal GST; dsDNA, one strand shown. The procedure, abridged: as §1
The next assay deals with ETV1 (Homo sapiens, UniProt P50549 1-477). Particulars: protein: recombinant; tags: N-terminal GST; dsDNA, one strand shown. In outline:
as §1

CRX, sequence (O43186 whole entry): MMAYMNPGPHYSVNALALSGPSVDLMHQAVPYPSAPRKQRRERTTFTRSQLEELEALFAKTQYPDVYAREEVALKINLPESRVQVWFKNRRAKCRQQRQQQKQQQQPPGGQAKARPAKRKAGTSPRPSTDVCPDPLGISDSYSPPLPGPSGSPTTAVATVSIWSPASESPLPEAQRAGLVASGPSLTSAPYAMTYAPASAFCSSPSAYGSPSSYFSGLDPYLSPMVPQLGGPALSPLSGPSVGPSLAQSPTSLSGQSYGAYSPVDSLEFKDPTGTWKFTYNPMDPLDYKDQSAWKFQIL
HSF1, sequence (Q00613 whole entry): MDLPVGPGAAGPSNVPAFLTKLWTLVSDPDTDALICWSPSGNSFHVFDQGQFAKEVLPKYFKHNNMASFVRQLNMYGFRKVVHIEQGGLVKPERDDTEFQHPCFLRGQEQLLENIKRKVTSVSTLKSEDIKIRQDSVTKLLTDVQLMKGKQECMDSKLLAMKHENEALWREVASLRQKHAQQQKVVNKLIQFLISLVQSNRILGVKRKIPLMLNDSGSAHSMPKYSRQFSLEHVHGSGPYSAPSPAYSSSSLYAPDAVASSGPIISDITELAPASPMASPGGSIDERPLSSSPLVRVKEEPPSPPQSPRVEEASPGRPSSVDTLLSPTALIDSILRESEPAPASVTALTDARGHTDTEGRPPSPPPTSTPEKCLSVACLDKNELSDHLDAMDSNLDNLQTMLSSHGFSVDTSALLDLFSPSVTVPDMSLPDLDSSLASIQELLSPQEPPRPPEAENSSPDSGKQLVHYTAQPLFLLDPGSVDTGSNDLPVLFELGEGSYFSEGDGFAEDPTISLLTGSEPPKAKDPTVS
SPIB, sequence (Q01892 whole entry): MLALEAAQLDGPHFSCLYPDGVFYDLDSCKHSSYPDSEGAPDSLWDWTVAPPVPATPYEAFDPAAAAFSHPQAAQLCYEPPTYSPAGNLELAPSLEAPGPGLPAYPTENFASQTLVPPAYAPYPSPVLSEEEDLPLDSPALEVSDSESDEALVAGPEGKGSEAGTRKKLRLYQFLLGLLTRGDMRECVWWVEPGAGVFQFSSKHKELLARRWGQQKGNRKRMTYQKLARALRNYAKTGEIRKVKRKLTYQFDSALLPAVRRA
ETV1, sequence (P50549 whole entry): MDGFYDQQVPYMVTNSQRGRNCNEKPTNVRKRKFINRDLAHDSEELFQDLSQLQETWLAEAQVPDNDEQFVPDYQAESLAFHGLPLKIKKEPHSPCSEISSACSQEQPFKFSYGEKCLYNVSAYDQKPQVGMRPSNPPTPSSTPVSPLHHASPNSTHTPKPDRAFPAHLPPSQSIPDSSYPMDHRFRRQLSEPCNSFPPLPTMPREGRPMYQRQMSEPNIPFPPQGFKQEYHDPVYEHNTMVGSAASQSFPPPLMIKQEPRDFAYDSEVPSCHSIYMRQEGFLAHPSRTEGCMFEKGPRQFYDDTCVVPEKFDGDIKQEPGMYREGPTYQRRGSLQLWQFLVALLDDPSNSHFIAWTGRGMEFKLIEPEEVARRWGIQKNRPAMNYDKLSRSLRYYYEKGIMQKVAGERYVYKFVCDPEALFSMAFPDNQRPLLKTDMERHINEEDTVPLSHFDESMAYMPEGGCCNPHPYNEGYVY

Turning to TATGGT, the binding signal in the assay with FLI1 was 1.38 fold enrichment (6-mer frequency, TF over GST control); with ELK1 it was 1.3 fold enrichment (6-mer frequency, TF over GST control); with GABPA, 1.32 fold enrichment (6-mer frequency, TF over GST control); with ERG, 1.22 fold enrichment (6-mer frequency, TF over GST control); in the assay with ELF1 it was 1.37 fold enrichment (6-mer frequency, TF over GST control); with EHF, 1.39 fold enrichment (6-mer frequency, TF over GST control). Besides, the binding signal with SPI1 was 1.28 fold enrichment (6-mer frequency, TF over GST control); with SPIB, 1.3 fold enrichment (6-mer frequency, TF over GST control); in the assay with ELK3, 1.17 fold enrichment (6-mer frequency, TF over GST control); in the assay with FEV it was 1.24 fold enrichment (6-mer frequency, TF over GST control); with ETV5, 1.38 fold enrichment (6-mer frequency, TF over GST control); with HSF1, 1.16 fold enrichment (6-mer frequency, TF over GST control). Also, the binding signal is 1.49 fold enrichment (6-mer frequency, TF over GST control) in the assay with SPIC; 1.34 fold enrichment (6-mer frequency, TF over GST control) with ELF4; 1.44 fold enrichment (6-mer frequency, TF over GST control) with ELK4; 1 fold enrichment (6-mer frequency, TF over GST control) with ETV2; 1.5 fold enrichment (6-mer frequency, TF over GST control) in the assay with ELF3; 1.29 fold enrichment (6-mer frequency, TF over GST control) with CRX. The binding signal in the assay with ETV1 is 1.27 fold enrichment (6-mer frequency, TF over GST control).
